TDP1 cell CPT – growth inhibition of DT40 Tdp1-/-;hTDP1 cells with camptothecin (screen for TDP1 inhibitors); Potency, µM (top dose mostly 46.2 µM), inactives show at the highest dose activity change, negative = growth inhibition, hits mostly inhibitors; AID 686979; actives 12% (n = 420,000); chicken DT40 Tdp1-/-;hTDP1 cells + 20 nM CPT, ATP luminescence, 48 h; note: potency is the fitted concentration of half-maximal effect; nearly all actives have a fitted effect of over 55% in size
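Chicken DT40 Tdp1-/- cells complemented with human TDP1, 400 cells/well, exposed to compounds plus 20 nM camptothecin for at least 48 h at 37 C; viability read as ATP content by CellTiter-Glo luminescence.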
Gal4-VP16 FLuc – inhibits Gal4-VP16 luciferase reporter, ROR gamma counter-screen | actives 3.5% (n = 310,000) | AID 2546 | Drosophila S2 Gal4-VP16 UAS-luciferase, luminescence, 20 h | Potency, µM (top dose mostly 53.6 µM), for the others: at the top dose activity, negative = inhibition, usual class: inhibitors;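 note: Gal4-VP16 expression switched on by copper sulfate through the metallothionein promoter; potency is the fitted concentration of half-maximal effect; nearly all actives have a fitted effect of over 50% in size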
RORg inh – blocks mouse ROR gamma transcriptional activity | P51450 | actives 5.4% (n = 310,000) | Potency, µM (titrated, usually from 53.6 µM), for the others: at the highest dose activity change, negative = inhibition, usual class: inhibitors | AID 2551 | Drosophila S2 Gal4-RORgamma UAS-luciferase reporter, 20 h; note: potency is the fitted concentration of half-maximal effect; nearly all actives have a fitted effect of over 60% in size
Target sequence (P51450 whole entry, looked up, the tested form may be a part): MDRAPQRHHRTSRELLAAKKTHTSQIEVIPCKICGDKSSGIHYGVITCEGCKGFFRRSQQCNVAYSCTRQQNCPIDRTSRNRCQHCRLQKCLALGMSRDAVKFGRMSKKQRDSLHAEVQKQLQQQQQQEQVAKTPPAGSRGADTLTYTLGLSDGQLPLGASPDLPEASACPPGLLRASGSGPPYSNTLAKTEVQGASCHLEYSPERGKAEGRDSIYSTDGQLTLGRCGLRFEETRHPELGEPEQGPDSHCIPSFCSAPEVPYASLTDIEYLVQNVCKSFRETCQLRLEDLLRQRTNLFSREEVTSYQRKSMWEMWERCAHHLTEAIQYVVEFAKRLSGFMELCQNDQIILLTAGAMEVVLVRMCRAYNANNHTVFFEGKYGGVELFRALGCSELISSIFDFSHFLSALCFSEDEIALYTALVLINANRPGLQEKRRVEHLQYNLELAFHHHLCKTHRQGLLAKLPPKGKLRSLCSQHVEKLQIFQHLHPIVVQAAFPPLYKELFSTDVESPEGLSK
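Drosophila Schneider cells stably carrying a metallothionein-driven Gal4 DBD–ROR gamma fusion and a UAS-Photinus luciferase reporter were exposed to compound for 1 hr, then induced with copper sulfate (700 uM final) for 20 hr at ambient temperature before luminescence reading.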
DT40 TDP1 no CPT – qHTS for Inhibitors of human tyrosyl-DNA phosphodiesterase 1 (TDP1): qHTS in cells in absence of CPT; DT40 Tdp1-/- hTDP1 cells, no CPT, ATP luminescence, 48 h; Potency, µM (doses to about 46.2 µM), inactives show top-dose activity change, negative = growth inhibition, hits mostly inhibitors; actives 15% (n = 420,000); AID 686978, 2013; note: potency is the fitted concentration of half-maximal effect; nearly all actives have a fitted effect of over 55% in size
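Cells were dispensed at 400 per well, compounds added by pin tool, plates incubated ≥48 hr at 37 °C, then CellTiter-Glo added for 30 min at room temperature before luminescence reading. Line: DT40 Tdp1-/- complemented with hTDP1; camptothecin omitted.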
IL1B secr inh – inhibitors of inflammasome signaling (IL-1 beta secretion); actives 4.7% (n = 360,000); THP-1 LPS/ATP IL-1B secretion, AlphaLISA, 16 h; active compounds read low; activity change, % at 57.5 µM; in the data active = activity change below about -50%; inconclusive = mostly about -30% to -49%
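Secreted IL-1B measured by AlphaLISA bead assay after 16 h compound exposure of THP-1 cells; compounds (final up to 57.5 uM) added 1 h before LPS (250 ng/mL) and ATP (1.25 mM) stimulation; lower signal means less secretion.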
ELG1 DNA repair – blocks ELG1-dependent DNA repair in HEK293T cells; HEK293T ELG1-luciferase reporter, luminescence, 16 h; DNA damage induced by 5-fluorouridine; Potency, µM (doses to about 46.1 µM), inactives show top-dose activity change, negative = inhibition, usual class: inhibitors; actives 2.3% (n = 330,000); note: potency is the fitted concentration of half-maximal effect; nearly all actives have a fitted effect of over 55% in size
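Reporter activity after DNA damage by 5-fluorouridine is monitored. Compound-treated cells incubate 16 hr at 37 °C, then ONE-Glo is added for 30 min before luminescence reading.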
Numbers without * were called inactive; ? = inconclusive; . = no result shown; [ ] = dose if it differs, or a comment. A selection: hits, their analogues and other compounds. The true share with any hit is near 21%. Unless noted, calls come from the whole dose curve; as a rule, active = well fitted curve in the direction sought with a large enough effect; inconclusive = small, poorly fitted or top-dose-only effect, or another doubt; inactive = no such curve, though single readings can be large; an effect the other way counts as inactive or inconclusive. % is set by controls: 0 for no effect and ±100 for the full control effect.

SMILES | TDP1 cell CPT | Gal4-VP16 FLuc | RORg inh | DT40 TDP1 no CPT | IL1B secr inh | ELG1 DNA repair
Cc1ccccc1-n1c(SCc2ccc(Cl)cc2)nc2[nH]ncc2c1=O | 16µM* | . | . | 18µM* | . | .
CCOC(=O)c1c(-c2ccc(C)cc2)csc1NC(=O)c1nc(SCC)ncc1Cl | -4% | . | . | -15% | . | .
Cc1ccccc1-c1n[nH]c(=S)n1/N=C/C=C/c1ccco1 | ? | -18% | 2.5µM* | 18µM* | 14 | -26%
Cc1ccc(C)c(NC(=O)Cc2coc3cc4c(cc23)CCC4)c1 | -12% | -18% | -1% | -12% | 11 | -1%
COc1ccc(OC)c(CCNC(=O)c2cc3c(=O)oc4ccc(C)cc4c3s2)c1 | 2% | . | . | -24% | . | .
Cc1nn(Cc2ccccc2)c(=O)c2nn(-c3ccc(Cl)cc3)c(C)c12 | ? | ? | ? | 21µM* | -70* | ?
Cc1ccsc1C(=O)Nc1ccc(F)c([N+](=O)[O-])c1 | -8% | -5% | 27% | ? | ? | ?
COc1ccc(F)cc1S(=O)(=O)Nc1ccncc1 | 10% | 1% | ? | -18% | 2 | -3%
CCn1cc2nc(SCc3cccc(C(F)(F)F)c3)n(Cc3ccc(Cl)cc3)c(=O)c2n1 | 15µM* | . | . | 8.2µM* | . | .
CCOC(=O)c1c(C)sc(-c2c(-c3ccc4c(c3)OCCO4)[nH]c3c2c(=O)n(C)c(=O)n3C)c1O | 18µM* | . | . | 18µM* | . | .
COc1cccc(/C=N/NC(=O)c2c(C)nc3ccc(Cl)cn23)c1O | 0.92µM* | 4µM* | 3.2µM* | 1µM* | 141 | ?
COc1ccc(Cn2ccc3nc(C)c(C(=O)Nc4ccc(OC)cc4OC)cc3c2=O)cc1 | -14% | . | . | ? | . | .
COc1ccc(C(=O)O/N=C(\N)c2ccccn2)cc1 | -18% | 18µM* | 14µM* | -20% | -10 | ?
Cc1nn(C(C)C(=O)O)c(=O)c2ccccc12 (stereo unspecified) | 28% | -9% | 13% | -11% | 7 | -13%
CC1CCC(NC(=O)Cn2c3c(c(-c4ccccc4Cl)cc2=O)CCC3)CC1 (stereo unspecified) | 16µM* | -2% | -18% | 13µM* | -16 | ?
c1ccc2c(c1)nc(N1CCCCCC1)c1nncn12 | ? | . | . | ? | 28 | .
COc1cc(C(=O)Nc2cc(C(F)(F)F)ccc2Cl)cc(OC)c1OC | ? | -2% | -2% | ? | 7 | -22%
CCCCNC(=O)CSc1nc2ccc(N3CCOCC3)cc2c(=O)n1CCc1ccccc1 | ? | 7.9µM* | 7.9µM* | ? | 21 | ?
Cc1cc(C)cc(-n2ccn(CC(=O)Nc3ccccc3C(F)(F)F)c(=O)c2=O)c1 | 3% | . | . | 3% | . | .
CCCCn1c(N)c(N(CC(C)C)C(=O)CSc2n[nH]c(-c3ccc(C)cc3)n2)c(=O)[nH]c1=O | -21% | . | . | -8% | -1 | ?
O=C(/C(=C/O)N=Nc1ccccc1)c1ccc(Cl)cc1 | ? | ? | -91% | ? | -102* | ?
CN(C)CCNC(=O)c1cccc2[nH]c(-c3ccncc3)nc12 | 13µM* | . | . | 13µM* | -82* | .
COC(=O)c1ccc(C(=O)N(Cc2ccccc2)c2ccccc2)cc1 | ? | -3% | ? | ? | 11 | 6%
Cc1cccc(NC(=O)COn2nnc3ccc(S(C)(=O)=O)cc32)c1 | 4% | -1% | -2% | ? | -4 | -3%
Cc1ccc(C(=O)N/C(=C/c2ccco2)C(=O)N2CCOCC2)cc1 | -15% | 1% | 40% | -1% | 1 | 9%
SMILES | TDP1 cell CPT | Gal4-VP16 FLuc | RORg inh | DT40 TDP1 no CPT | IL1B secr inh | ELG1 DNA repair
CCc1nnc(NC(=O)C2CCN(C(=O)c3ccco3)CC2)s1 | 20% | -6% | 4% | 2% | 20 | 10%
COc1ccc(OC)c(Nc2nc(NCCC(C)C)nc(N)c2[N+](=O)[O-])c1 | ? | -12% | 23% | ? | 11 | ?
Cc1cccc(N2CCN(CC(=O)Nc3nccs3)CC2)c1C | -11% | -12% | 10µM* | -24% | 46 | ?
COc1ccc(N(C)S(=O)(=O)c2cccc(C(=O)Nc3ccc4c(c3)OCCO4)c2)cc1 | 16µM* | 0% | 2% | 15µM* | -14 | ?
N#Cc1ccc(CSc2ccc(S(=O)(=O)N3CCCC3)cn2)cc1 | ? | . | . | 26µM* | -24 | ?
COc1cc(C(=O)NCCSc2c(C)[nH]c3ccccc23)cc(OC)c1OC | ? | . | . | 15µM* | . | .
Cc1sc(NC(=O)c2ccco2)c(CN2CCN(Cc3ccccc3)CC2)c1C | 12µM* | -8% | 16% | 12µM* | -80* | 13µM*
CCOc1ccc(C(=O)NC(=S)Nc2ccc(NC(=O)CC)cc2)cc1[N+](=O)[O-] | -14% | -7% | -32% | -22% | 0 | 0%
Cc1ccc(S(=O)(=O)N(C)CCCC(=O)Nc2cccc3ccccc23)cc1 | ? | 2% | 22% | ? | -29 | ?
CCCS(=O)(=O)NC(=O)C1(C)CCCN(C(=O)c2ccc(C(=O)OC)cc2)C1 (stereo unspecified) | -3% | . | . | -2% | 0 | .
OCCNNC(=S)NC1CC2C=CC1C2 (stereo unspecified) | -1% | 13% | -34% | 2% | -4 | 7%
CCC(OC(=O)C1=Cc2ccccc2OC1)C(=O)NCc1ccco1 (stereo unspecified) | -28% | 1% | 36% | 26µM* | 2 | -8%
CC(=O)Nc1ccc(OCC(O)Cn2nc(C)c(C(C)=O)c2C)cc1 (stereo unspecified) | 5% | -2% | -11% | -3% | 16 | -11%
Cc1ccc(C(=O)O/N=C(\N)Cc2cccs2)c(Cl)c1 | ? | ? | -22% | -16% | ? | ?
Cc1cc(C)c2cc(C(=O)N3CCN(c4ncccc4C(F)(F)F)CC3)[nH]c2c1 | ? | 1% | 30% | 15µM* | -20 | ?
Cc1ccc2c(c1)c1c(c(=O)n(-c3ccccc3)c(=O)n1CC(=O)c1ccc(F)cc1)n2C | 2% | . | . | 4% | . | .

High-throughput results as filed in PubChem BioAssay.
